Our source for the Her2 level values is PubChem BioAssay.

Molecules are shown by their SMILES. Unmarked numbers belong to inactive results.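 Rule for the calls: active = Her2 level under about 52% in both replicate screens, with viability over 70% of control (limit read from the data); inconclusive = Her2 under the limit in one screen only, or viability under 70%; inactive = Her2 level above the set limit.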

The target in the assay is Receptor tyrosine-protein kinase erbB-2 (Homo sapiens) (UniProt P04626). Nature of the assay: reducers of endogenous Her2 protein level, primary screen, SKBR3 breast tumor cells, AlphaScreen, ATP viability (AID 461).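 Note: lower value means less Her2 protein in the cells.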 The settings on record: 18-24 h, at 10 µM, hits give low values. A general note: In Alpha technology, singlet oxygen from a donor bead excites a nearby acceptor bead.
Sequence of Receptor tyrosine-protein kinase erbB-2 (Homo sapiens) (P04626 whole entry, looked up): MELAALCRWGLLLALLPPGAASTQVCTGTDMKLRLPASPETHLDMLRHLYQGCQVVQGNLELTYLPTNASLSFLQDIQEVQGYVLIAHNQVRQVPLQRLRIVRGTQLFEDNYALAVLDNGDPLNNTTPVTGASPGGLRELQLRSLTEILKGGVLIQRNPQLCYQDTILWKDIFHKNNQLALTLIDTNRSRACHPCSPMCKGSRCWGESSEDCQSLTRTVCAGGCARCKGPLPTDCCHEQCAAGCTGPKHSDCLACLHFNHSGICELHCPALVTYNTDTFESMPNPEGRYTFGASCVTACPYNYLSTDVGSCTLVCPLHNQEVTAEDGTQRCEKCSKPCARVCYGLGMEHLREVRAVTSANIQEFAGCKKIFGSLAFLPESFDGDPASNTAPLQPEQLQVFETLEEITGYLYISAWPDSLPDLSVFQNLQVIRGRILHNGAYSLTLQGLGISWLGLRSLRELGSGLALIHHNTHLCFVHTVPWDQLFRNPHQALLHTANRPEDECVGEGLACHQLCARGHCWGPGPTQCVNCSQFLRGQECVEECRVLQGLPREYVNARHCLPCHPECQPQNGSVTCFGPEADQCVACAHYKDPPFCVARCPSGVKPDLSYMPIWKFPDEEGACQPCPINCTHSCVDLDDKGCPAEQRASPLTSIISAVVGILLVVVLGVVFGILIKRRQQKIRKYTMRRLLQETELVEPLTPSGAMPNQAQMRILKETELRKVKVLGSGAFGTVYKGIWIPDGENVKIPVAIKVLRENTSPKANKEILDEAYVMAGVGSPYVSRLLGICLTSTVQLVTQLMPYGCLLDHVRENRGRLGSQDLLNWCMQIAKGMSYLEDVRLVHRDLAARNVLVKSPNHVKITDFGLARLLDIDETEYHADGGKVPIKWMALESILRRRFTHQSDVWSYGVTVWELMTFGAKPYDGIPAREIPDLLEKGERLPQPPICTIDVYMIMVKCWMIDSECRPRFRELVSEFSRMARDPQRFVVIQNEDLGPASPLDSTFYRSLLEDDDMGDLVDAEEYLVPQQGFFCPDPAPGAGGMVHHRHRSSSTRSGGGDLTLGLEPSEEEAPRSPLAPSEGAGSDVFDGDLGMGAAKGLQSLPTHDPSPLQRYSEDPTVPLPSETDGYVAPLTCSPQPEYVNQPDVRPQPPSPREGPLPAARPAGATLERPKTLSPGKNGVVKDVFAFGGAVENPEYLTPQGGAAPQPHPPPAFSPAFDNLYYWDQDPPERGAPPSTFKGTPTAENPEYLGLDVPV
As for `COc1ccc(C(=O)NCc2nnc(SC)n2C2CCCCC2)cc1`, the Her2 level was 91%. Next, `Oc1ccc(Cl)cc1-c1cc(-c2ccccc2)n[nH]1`: 61%. To `O=C(CCCn1c(=O)c2sccc2n(Cc2cc(=O)n3ccccc3n2)c1=O)NCc1ccco1` belongs 126%; to `COC(=O)c1cn(NC(=O)C2CCCO2)c(=O)c2ccccc12` (stereo unspecified), 76%.

For the compound `CCN(CC)CCCNC(=O)c1cn(C)c2ccc(S(=O)(=O)N(C)C)cc2c1=O`, the Her2 level was 116%. Next, `Cc1nnc(SCCn2c(N3CCC(Cc4ccccc4)CC3)nc3c2c(=O)[nH]c(=O)n3C)s1`: 93.5%; `O=C(C(Cc1ccccc1)n1cccc1)N1CCCCCC1` (stereo unspecified): 102%; `O=C(Cn1nc(Cc2ccncc2)c2ccccc2c1=O)N1CCN(C(=O)c2ccco2)CC1`: 110%. To `COc1ccc(-c2nc(CS(=O)CC(=O)NCc3ccccn3)c(C)o2)cc1` (stereo unspecified) belongs 92.5%; to `CCn1c(SCC(=O)Nc2ccc(Cl)cc2)nnc1C1CC1`, 95.5%; to `CCOC(=O)CN(C(=O)c1ccccc1)c1ccccc1C`, 108%. `COC(=O)Cc1cc(=O)[nH]c(Nc2nc3ccccc3o2)n1`: the Her2 level was 99.5%.

On to `COc1ccc(C2CC(c3cccc(C)c3)n3ncnc3N2)cc1` (stereo unspecified), for which the Her2 level was 89%.

With `CC1CCCCN1CCNC(=O)C1CCN(S(=O)(=O)c2cccc3cccnc23)CC1` (stereo unspecified), the Her2 level is 96.5%. Next, `CCCCSc1nc(CCC)cc(=O)[nH]1`: 118%. Next, `CC1(C)CC(=O)C2=C(C1)NC(=O)CC2c1ccc(N(CCC#N)CCC#N)cc1` (stereo unspecified): 120%.
